Source: PubChem BioAssay (National Center for Advancing Translational Sciences (NCATS))
JMJD2A Tudor: qHTS Assay for Inhibitors of JMJD2A-Tudor Domain | Lysine-specific demethylase 4A (Homo sapiens), O75164 | AlphaScreen JMJD2A-Tudor / H3K4me3 peptide binding | Potency, µM (doses to about 114 µM), hits mostly inhibitors | 390,000 compounds, 4.4% hits; further: nearly all actives have a fitted effect of over 50% in size
HP1b chromo inh: HTS for Inhibitors of HP1-beta Chromodomain Interactions with Methylated Histone Tails. AlphaScreen HP1-beta / biotin-H3K9me3 peptide binding. Potency, µM (doses to about 114 µM), usual class: inhibitors. 390,000 compounds, 0.56% hits. AID 540317, 2011; further: nearly all actives have a fitted effect of over 70% in size
Target sequence (P83916 whole entry, looked up): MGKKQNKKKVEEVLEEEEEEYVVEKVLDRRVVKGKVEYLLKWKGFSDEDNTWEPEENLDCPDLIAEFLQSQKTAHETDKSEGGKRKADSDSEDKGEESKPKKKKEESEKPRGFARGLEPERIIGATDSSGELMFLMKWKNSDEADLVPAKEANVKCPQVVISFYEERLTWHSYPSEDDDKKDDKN
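AlphaScreen: HP1-beta (50 nM) preformed 30 min with biotin-H3(1-18)K9me3 peptide (50 nM) in PBS pH 7.4, 0.01% Tween-20. Compound added for 30 min at RT, then streptavidin donor/nickel chelate acceptor beads (10 ug/mL) for 30 min.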
G9a inh: qHTS Assay for Inhibitors of Histone Lysine Methyltransferase G9a; Histone-lysine N-methyltransferase EHMT2 (Homo sapiens), Q96KQ7; G9a H3K9 monomethylation, AlphaScreen, 2 h; Potency, µM (top dose mostly 102 µM), hits mostly inhibitors; 350,000 compounds, 8.8% hits; AID 504332, 2011; further: nearly all actives have a fitted effect of over 75% in size
Target sequence (Q96KQ7 913-1193 limits assumed): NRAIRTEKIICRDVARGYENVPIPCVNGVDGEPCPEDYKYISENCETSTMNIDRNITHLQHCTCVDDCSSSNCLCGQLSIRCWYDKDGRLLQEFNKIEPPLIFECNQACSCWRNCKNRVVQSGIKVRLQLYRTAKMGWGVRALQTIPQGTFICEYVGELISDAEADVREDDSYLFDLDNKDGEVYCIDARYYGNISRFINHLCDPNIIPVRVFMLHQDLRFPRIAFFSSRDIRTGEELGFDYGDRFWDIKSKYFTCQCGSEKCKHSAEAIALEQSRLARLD
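Step 1: enzyme (final 20 nM) with compound, 15 min RT. Step 2: substrate peptide 500 nM and SAM 20 uM, 2 h RT. Step 3: anti-H3K9me1 antibody and AlphaScreen beads, 10 min, then plate read.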
BAZ2B block: qHTS Assay for Inhibitors of BAZ2B | AID 504333, 2011 | 360,000 compounds, 4.4% hits | Potency, µM (titrated, usually from 114 µM), actives largely listed as inhibitors | Bromodomain adjacent to zinc finger domain protein 2B (Homo sapiens), Q9UIF8 | AlphaScreen BAZ2B-H3K14Ac peptide displacement; further: nearly all actives have a fitted effect of over 60% in size
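Inhibition is scored as reduced AlphaScreen emission. The BAZ2B/b-H3(5-23)K14Ac complex (50 nM each) in PBS pH 7.4, 0.01% Tween-20 meets compound (up to 110 uM) for 30 min at RT before bead addition.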
GLS inhibitor: qHTS for Inhibitors of Glutaminase (GLS); AID 624170, 2012; GLS enzymatic activity, qHTS titration; Potency, µM (highest dose often 45.5 µM), actives largely listed as inhibitors; Glutaminase kidney isoform, mitochondrial (Homo sapiens), O94925; 410,000 compounds, 0.21% hits
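Human kidney-isoform GLS in 45 mM KH2PO4 pH 8.2, 0.02% Tween-20, with compound, started with 1mM L-Glutamine (added stock). Glutamate oxidase/HRP/Amplex red coupled fluorescence read at start and after 30 min at RT.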
Hits are given with their value; ! = a repeat was not active; [ ] = remark or other dose. Sampled rows, rich in hits. Any-hit rate of the full collection: about 10%. The call rests on the fitted dose curve; in most records, active means well fitted curve in the direction sought with a large enough effect; inconclusive means small, poorly fitted or top-dose-only effect, or another doubt; inactive means no such curve, though single readings can be large; an effect the other way counts as inactive or inconclusive.

Results for O=C(Nc1cc(S(=O)(=O)N2CCOCC2)ccc1N1CCCC1)c1ccc2c(c1)S(=O)(=O)c1ccccc1C2=O ?
JMJD2A Tudor: inconclusive; HP1b chromo inh: 4µM; BAZ2B block: inconclusive; GLS inhibitor: 7.9µM

Results for S=c1nc[nH]c2c1ncn2C1CCCO1 (stereo not drawn) ?
JMJD2A Tudor: 2µM; HP1b chromo inh: inactive; G9a inh: 10µM; BAZ2B block: inconclusive; GLS inhibitor: inactive

What do the screens show for `CN(C)CCC(=O)c1cccc(Br)c1`?
JMJD2A Tudor: inactive; HP1b chromo inh: inconclusive; G9a inh: 2µM; BAZ2B block: inactive; GLS inhibitor: inactive

Results for O=C(CCCOC(=O)c1ccc(O)cc1O)c1ccc(Br)cc1 ?
JMJD2A Tudor: inactive; HP1b chromo inh: inactive; G9a inh: inconclusive; BAZ2B block: inactive; GLS inhibitor: inactive

How did CCn1c(SCC(=O)NC(=O)NC(C)(C)C)nc2ccccc21 do in these assays?
JMJD2A Tudor: 11.2µM; HP1b chromo inh: inconclusive; G9a inh: inactive; BAZ2B block: inactive; GLS inhibitor: inactive

What do the screens show for `CCc1ccc(NC(=O)CSc2nc(-c3ccccc3Cl)nc3c2Cc2c(CO)cnc(C)c2O3)cc1`?
JMJD2A Tudor: inactive; HP1b chromo inh: inactive; G9a inh: inactive; BAZ2B block: inactive; GLS inhibitor: inactive

What do the screens show for `CCOC(=O)c1[nH]c2ccccc2c1NC(=S)Nc1cccc(C)c1C`?
JMJD2A Tudor: inconclusive; HP1b chromo inh: inactive; G9a inh: 45µM; BAZ2B block: inconclusive; GLS inhibitor: inactive

Results for Cc1ccc([C@H]2N[C@]3(CCCN(Cc4ccc(F)cc4)C3=O)[C@H]3C(=O)N(C)C(=O)[C@@H]23)cc1 ?
GLS inhibitor: inactive

What do the screens show for `O=C(Nc1c[nH]c(=O)[nH]c1=O)c1cc([N+](=O)[O-])cc([N+](=O)[O-])c1`?
JMJD2A Tudor: inactive; HP1b chromo inh: inactive; G9a inh: inactive[2.33 µM]; BAZ2B block: inactive; GLS inhibitor: inactive

What do the screens show for `CN(CC(=O)Nc1cccc(F)c1)CC(=O)Nc1ccccc1-c1ccccc1`?
JMJD2A Tudor: inactive; HP1b chromo inh: inactive; GLS inhibitor: inactive

How did COCCn1nnnc1C(c1ccc(Cl)cc1)N1CCSCC1 (stereo not drawn) do in these assays?
JMJD2A Tudor: inactive; HP1b chromo inh: inactive; G9a inh: 50.1µM; BAZ2B block: inconclusive; GLS inhibitor: inactive

Results for CC(C)C[C@@H](NC(=O)[C@@H](COC(C)(C)C)NC(=O)[C@H](Cc1ccc(O)cc1)NC(=O)[C@@H](CO)NC(=O)[C@@H](Cc1c[nH]c2ccccc12)NC(=O)[C@@H](Cc1cnc[nH]1)NC(=O)[C@@H]1CCC(=O)N1)C(=O)N[C@H](CCCN=C(N)N)C(=O)N1CCC[C@H]1C(=O)NNC(N)=O ?
GLS inhibitor: inactive

Results for CC(=O)N/C(=C/c1ccc2c(c1)OCO2)C(=O)NC(Cc1ccccc1)C(=O)O (stereo not drawn) ?
JMJD2A Tudor: inactive; HP1b chromo inh: inactive; GLS inhibitor: inactive

Results for O=S(=O)(NCc1ccccn1)c1ccc2ccccc2c1 ?
JMJD2A Tudor: inactive; HP1b chromo inh: inactive; G9a inh: inactive; BAZ2B block: inactive; GLS inhibitor: inactive

How did C#CCOCCOCCOCCNc1nc(N2CCN(C(=O)CCCCCCCCCCNC(=O)Cn3cc(C[C@@H](C)O)nn3)CC2)nc(N2CCN(C(=O)CCCCCCCCCCNC(=O)Cn3cc(C[C@@H](C)O)nn3)CC2)n1 do in these assays?
JMJD2A Tudor: inactive; HP1b chromo inh: inactive; G9a inh: inactive[2.33 µM]; BAZ2B block: inactive; GLS inhibitor: inactive

Results for CCOc1c(O)ccc(/C=C2\SC(=S)NC2=O)c1[N+](=O)[O-] ?
JMJD2A Tudor: inconclusive; HP1b chromo inh: inconclusive; G9a inh: 14µM; BAZ2B block: 40µM; GLS inhibitor: inactive

What do the screens show for `O=Cc1ccc(-c2cccc(C(=O)O)c2)o1`?
JMJD2A Tudor: inactive; HP1b chromo inh: inactive; G9a inh: 50µM; BAZ2B block: inconclusive; GLS inhibitor: inactive

How did Cc1ccc(C)c(S(=O)(=O)N2CCN(CC(=O)Nc3ccc4c(c3)OCCO4)CC2)c1 do in these assays?
JMJD2A Tudor: inactive; HP1b chromo inh: inactive; G9a inh: inactive[12.7 µM]; BAZ2B block: inactive

What do the screens show for `CCCN1C(=O)/C(=C2\SC(=S)N(c3c(C)n(C)n(-c4ccccc4)c3=O)C2=O)c2ccccc21`?
JMJD2A Tudor: inactive; HP1b chromo inh: inactive; BAZ2B block: inactive; GLS inhibitor: inactive

What do the screens show for `Nc1nc(=S)c2ncn(C3CCCC3)c2[nH]1`?
JMJD2A Tudor: 50µM; HP1b chromo inh: inconclusive; G9a inh: inactive[0.501 µM]; BAZ2B block: inconclusive; GLS inhibitor: inconclusive
